Assay results as given in PubChem BioAssay (NCI).
The panel holds about 79,000 compounds, 15% with a hit somewhere; the sample as a whole holds those more often. A number with no mark means an inactive call. Activity calls are given as the source filed them. Cut-off read from the data, not from the text of the source: active = growth inhibition above about 70%; inactive = the rest. *1 amine or outer side, *2 acyl side, *3 side chain or, on linkers, in order; H or OH if unused. Where a SMILES comes first, the peptide text is derived from it. The star is where a group is joined. γGlu = O=C(O)[CH](CCC(=O)[*:2])N[*:1]; NHOH = ON*

Assay: NCI Yeast Anticancer Drug Screen. Data for the cln2 rad14 strain (AID 165);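 note: 0% = growth equal to vehicle treated cultures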
Settings: S. cerevisiae cln2 rad14 strain, at 50.0 µM, stronger effect = higher value
Method in brief: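 The screen exposed genetically defined yeast (cln2 rad14) to test compounds and scored growth inhibition relative to vehicle-treated controls.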
`CCSC(OC(C)=O)C(Nc1ccc([N+](=O)[O-])cc1[N+](=O)[O-])C(OC(C)=O)C(OC(C)=O)C(COC(C)=O)OC(C)=O` (stereo not given) showed a growth inhibition of 17.2%. `O=C1NC2Cc3ccccc3C(C2)O1` (stereo not given) showed a growth inhibition of -1.95%. In the case of `Fc1ccc2c(c1)Nc1ccccc1S2`, the growth inhibition is reported as -8.85%. Compound `CNc1ccc(Br)cc1[N+](=O)[O-]` has a growth inhibition of -0.2%. Compound `NCCS/C=C/C(=O)Oc1ccc(Br)cc1` has a growth inhibition of -1.3%. Compound `Cc1nn2c(-c3ccccc3)cnnc2c1-c1ccccc1` has a growth inhibition of -26.1%. In the case of `CCCCCCCCCCCCCCSc1ccc2ccccc2c1`, the growth inhibition is reported as -20.2%. Compound `CC(C(=O)O)/C(=C\c1ccc2c(c1)OCO2)C(=O)O` (stereo not given) has a growth inhibition of -7.7%. With `O=C(O)CC(NC(=O)C(CC(=O)OCc1ccccc1)NC(=O)OCc1ccccc1)C(=O)OCc1ccccc1` (stereo not given) the growth inhibition was 24.4%. For `C=C(C)C1CCC2(C)CC3C(=C)CC(O)C(O)C3(C)CCC12` (stereo not given), the growth inhibition was 90% (active). For `O=c1ccn(Cc2ccccc2)c(=O)[nH]1`, the growth inhibition was -29.4%. `Oc1cc(CN2CCOCCOCCOCCOCC2)c(O)cc1CN1CCOCCOCCOCCOCC1` showed a growth inhibition of -49.1%. `O=c1[nH]c(=O)c2ncn(-c3ccc(Cl)cc3)c2[nH]1` showed a growth inhibition of -37.5%. Work on `OC(c1ccc(Cl)cc1)c1nc2ccccc2[nH]1` (stereo not given) yielded a growth inhibition of 15.9%. Work on `COc1cc(OC)c2nccc(NCCCN(C)C)c2c1[N+](=O)[O-]` yielded a growth inhibition of 21.6%. Compound `CSc1n[nH]c(NC(=O)c2ccccc2Cl)n1` has a growth inhibition of -33.2%. In the case of `C1CCC(C(CCCCC(C2CCCCC2)C2CCCCC2)C2CCCCC2)CC1`, the growth inhibition is reported as 16.1%. Compound `CC(=O)NC(c1ccc(F)cc1)(c1ccc(F)cc1)C(F)(F)F` has a growth inhibition of 35.6%. Compound `CCC(O)C(C)CO` (stereo not given) has a growth inhibition of -72.8%. In the case of `COC(=O)c1cc(C(=O)OC)c(CC(=O)C(=O)Nc2ccc(Cl)c(C(F)(F)F)c2)nc1CC(=O)C(=O)Nc1ccc(Cl)c(C(F)(F)F)c1`, the growth inhibition is reported as 10.5%. With `CN1C/C(=C\C=C\c2ccccc2)C(=O)/C(=C/C=C/c2ccccc2)C1` the growth inhibition was 11.8%. Work on `O=C(OCC(OC(=O)c1ccccc1)C1CC(C(O)C2CCCCC2)C(=O)O1)c1ccccc1` (stereo not given) yielded a growth inhibition of 10.2%. `CC(COc1ccccc1)OC=O` (stereo not given) showed a growth inhibition of -24.4%. With `NC(CCC(=O)NC(CCC(=O)NO)C(=O)NCC(=O)O)C(=O)O` (stereo not given) (γGlu-Glu(NHOH)-Gly-OH; configuration not given here) the growth inhibition was 2.05%. Work on `COC(=O)C1=C(C(=O)OC)C2(C(=O)OC)OC1(OC)C(C1(C(=O)OC)C(C(=O)OC)=C1C(=O)OC)=C2C(=O)OC` (stereo not given) yielded a growth inhibition of 16.1%. Compound `CCN(CC)c1ccc(NC(=S)Nc2cccc(C(F)(F)F)c2)c(C)c1` has a growth inhibition of 1.9%. Work on `C/C(=N/O)c1ccc[nH]1` yielded a growth inhibition of 20.1%. `CC(NC(=O)OC(C)(C)C)C(=O)C(N)=O` (stereo not given) gave a growth inhibition of 19.1%. `CCOC(CN1CCCCC1)OCC` showed a growth inhibition of 8.7%. Work on `O=Cc1c(O)nc[nH]c1=O` yielded a growth inhibition of 6.75%. Work on `COc1ccc2c(c1)CCC1C2CCC2(C)C(=O)C(n3cnc4c(SC)ncnc43)CC12` (stereo not given) yielded a growth inhibition of 29.1%. With `CC(C)(O)/C(=N/O)c1ccc(-c2ccccc2)cc1` the growth inhibition was -16.1%. For `C=CCN=C(N)SCCN(CCSC(N)=NCC=C)C(N)=O`, the growth inhibition was 34.2%. In the case of `COc1cccc(NC(=O)CC(=O)N2N=C(C)C(N=Nc3ccc(S(=O)(=O)c4ccc(N=NC5C(=O)N(C(=O)CC(=O)Nc6cccc(OC)c6)N=C5C)cc4)cc3)C2=O)c1` (stereo not given), the growth inhibition is reported as -16.4%. Work on `Cn1c(-c2ccccc2)nc(-c2ccccc2)[n+]1[O-]` yielded a growth inhibition of 9.8%. Compound `Cc1cccc(O)c1C(=O)O` has a growth inhibition of -9.45%. Compound `COc1cc(OC)c(NC(=O)NC(C)(C)C)cc1Cl` has a growth inhibition of -2.5%. For `CCOC(=O)c1nc2ccc(C(F)(F)F)cc2nc1NCc1ccc(F)cc1`, the growth inhibition was 10.2%. With `CN(C)CCCNC=O` the growth inhibition was -11.2%. In the case of `Nc1nc(N)c2nc(CNc3ccc(C(=O)NC(CCCNC(=O)c4ccccc4C(=O)O)C(=O)O)cc3)cnc2n1` (stereo not given), the growth inhibition is reported as -28.3%.

Assay: NCI Yeast Anticancer Drug Screen. Data for the bub3 strain (AID 167)
Settings: S. cerevisiae bub3 mutant strain, at 50.0 µM, stronger effect = higher value
Method in brief: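 Compounds were applied to a genetically altered yeast strain carrying a cell-cycle control defect. Growth inhibition was scored against vehicle-treated controls.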
With `CCSC(OC(C)=O)C(Nc1ccc([N+](=O)[O-])cc1[N+](=O)[O-])C(OC(C)=O)C(OC(C)=O)C(COC(C)=O)OC(C)=O` (stereo not given) the growth inhibition was -0.6%. Compound `O=C1NC2Cc3ccccc3C(C2)O1` (stereo not given) has a growth inhibition of 15.9%. `Fc1ccc2c(c1)Nc1ccccc1S2` showed a growth inhibition of -16%. Compound `CNc1ccc(Br)cc1[N+](=O)[O-]` has a growth inhibition of -26.7%. In the case of `NCCS/C=C/C(=O)Oc1ccc(Br)cc1`, the growth inhibition is reported as -9.9%. With `Cc1nn2c(-c3ccccc3)cnnc2c1-c1ccccc1` the growth inhibition was 6.75%. Compound `CCCCCCCCCCCCCCSc1ccc2ccccc2c1` has a growth inhibition of -8.65%. In the case of `CC(C(=O)O)/C(=C\c1ccc2c(c1)OCO2)C(=O)O` (stereo not given), the growth inhibition is reported as 12.9%. Compound `O=C(O)CC(NC(=O)C(CC(=O)OCc1ccccc1)NC(=O)OCc1ccccc1)C(=O)OCc1ccccc1` (stereo not given) has a growth inhibition of -5.8%. For `C=C(C)C1CCC2(C)CC3C(=C)CC(O)C(O)C3(C)CCC12` (stereo not given), the growth inhibition was 90.2% (active). Work on `O=c1ccn(Cc2ccccc2)c(=O)[nH]1` yielded a growth inhibition of -3.95%. Compound `Oc1cc(CN2CCOCCOCCOCCOCC2)c(O)cc1CN1CCOCCOCCOCCOCC1` has a growth inhibition of -8.3%. With `O=c1[nH]c(=O)c2ncn(-c3ccc(Cl)cc3)c2[nH]1` the growth inhibition was -24.4%. `OC(c1ccc(Cl)cc1)c1nc2ccccc2[nH]1` (stereo not given) gave a growth inhibition of 19.1%. For `COc1cc(OC)c2nccc(NCCCN(C)C)c2c1[N+](=O)[O-]`, the growth inhibition was -3.4%. For `CSc1n[nH]c(NC(=O)c2ccccc2Cl)n1`, the growth inhibition was -3.1%. Work on `C1CCC(C(CCCCC(C2CCCCC2)C2CCCCC2)C2CCCCC2)CC1` yielded a growth inhibition of -0.7%. With `CC(=O)NC(c1ccc(F)cc1)(c1ccc(F)cc1)C(F)(F)F` the growth inhibition was 43%. Work on `CCC(O)C(C)CO` (stereo not given) yielded a growth inhibition of 7.8%. In the case of `COC(=O)c1cc(C(=O)OC)c(CC(=O)C(=O)Nc2ccc(Cl)c(C(F)(F)F)c2)nc1CC(=O)C(=O)Nc1ccc(Cl)c(C(F)(F)F)c1`, the growth inhibition is reported as 12.2%. `CN1C/C(=C\C=C\c2ccccc2)C(=O)/C(=C/C=C/c2ccccc2)C1` gave a growth inhibition of 11.2%. Work on `O=C(OCC(OC(=O)c1ccccc1)C1CC(C(O)C2CCCCC2)C(=O)O1)c1ccccc1` (stereo not given) yielded a growth inhibition of 22.2%. `CC(COc1ccccc1)OC=O` (stereo not given) showed a growth inhibition of -13.8%. `NC(CCC(=O)NC(CCC(=O)NO)C(=O)NCC(=O)O)C(=O)O` (stereo not given) (γGlu-Glu(NHOH)-Gly-OH; configuration not given here) gave a growth inhibition of -4.85%. Work on `COC(=O)C1=C(C(=O)OC)C2(C(=O)OC)OC1(OC)C(C1(C(=O)OC)C(C(=O)OC)=C1C(=O)OC)=C2C(=O)OC` (stereo not given) yielded a growth inhibition of 1.25%. `CCN(CC)c1ccc(NC(=S)Nc2cccc(C(F)(F)F)c2)c(C)c1` showed a growth inhibition of 2.45%. Compound `C/C(=N/O)c1ccc[nH]1` has a growth inhibition of 13.2%. Work on `CC(NC(=O)OC(C)(C)C)C(=O)C(N)=O` (stereo not given) yielded a growth inhibition of 8.25%. With `CCOC(CN1CCCCC1)OCC` the growth inhibition was -1.6%. For `O=Cc1c(O)nc[nH]c1=O`, the growth inhibition was -13.4%. `COc1ccc2c(c1)CCC1C2CCC2(C)C(=O)C(n3cnc4c(SC)ncnc43)CC12` (stereo not given) showed a growth inhibition of 25.2%. In the case of `CC(C)(O)/C(=N/O)c1ccc(-c2ccccc2)cc1`, the growth inhibition is reported as 9.35%. In the case of `C=CCN=C(N)SCCN(CCSC(N)=NCC=C)C(N)=O`, the growth inhibition is reported as 4.05%. In the case of `COc1cccc(NC(=O)CC(=O)N2N=C(C)C(N=Nc3ccc(S(=O)(=O)c4ccc(N=NC5C(=O)N(C(=O)CC(=O)Nc6cccc(OC)c6)N=C5C)cc4)cc3)C2=O)c1` (stereo not given), the growth inhibition is reported as -2%. Work on `Cn1c(-c2ccccc2)nc(-c2ccccc2)[n+]1[O-]` yielded a growth inhibition of 0.6%. Compound `Cc1cccc(O)c1C(=O)O` has a growth inhibition of 9.05%. `COc1cc(OC)c(NC(=O)NC(C)(C)C)cc1Cl` showed a growth inhibition of 18.6%. Compound `CCOC(=O)c1nc2ccc(C(F)(F)F)cc2nc1NCc1ccc(F)cc1` has a growth inhibition of 12.9%. With `CN(C)CCCNC=O` the growth inhibition was -0.45%. Work on `Nc1nc(N)c2nc(CNc3ccc(C(=O)NC(CCCNC(=O)c4ccccc4C(=O)O)C(=O)O)cc3)cnc2n1` (stereo not given) yielded a growth inhibition of -37.9%.
